Records with an inconclusive call do not appear. Active and inactive are the calls of the source. How the source made its calls: active means hit-call score of the fitted dose curve at least 0.9, where 1 is the maximum; inconclusive means response in the unintended direction; inactive means score below 0.9.
What was measured:
[1] = molecular target: Glucocorticoid receptor (Homo sapiens) (UniProt P04150); experiment: NVS_NR_hGR: NovaScreen (NVS) Nuclear Receptor Binding Assay for human Glucocorticoid Receptor (GR) (AID 2283363);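 further: activity is loss of specific radioligand binding signal relative to DMSO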
In short: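 Compounds first tested in duplicate at 25 uM, actives followed up in concentration series. Binding to extracted GR protein measured as competitive radioligand displacement, filter scintillation read 16 h post-dosing, normalised to DMSO.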

PGR (gene 5241) [2] = molecular target: PGR (gene 5241) (UniProt P06401); experiment: TOX21_PR_BLA_Followup_Antagonist_ratio: Tox21 HEK293 Progesterone Receptor (PR) Antagonism Beta-lactamase Follow-Up Assay, Ratio (AID 2283934);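 further: PR-UAS-bla HEK293T cells stimulated with 1 nM R5020 agonist for 16 hr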
In short: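 Cells are plated, rested 6 hr, then dosed with test compound in DMSO and challenged with 1 nM promegestone. After 16 hr incubation, substrate loading for 2 h at room temperature precedes fluorescence reading; viability is measured in the same wells.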

PGR (gene 5241) [3] = molecular target: PGR (gene 5241) (UniProt P06401); experiment: TOX21_PR_LUC_Followup_Antagonist: Tox21 HEK293 Progesterone Receptor (PR) Antagonism Luciferase Follow-Up Assay (AID 2283938);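 further: curve fitted upward as signal gain over DMSO baseline despite antagonist label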
In short: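 HEK293-PR-A-luc cells were precultured 5 days in medium with 10% charcoal-stripped FBS, seeded 3,000/well, then exposed to compounds in DMSO for 16 h at 37C. Luciferase was read by ONE-Glo luminescence after 30 min at room temperature.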

[4] = molecular target: guinea pig Opioid, Kappa 1 Receptor (OpiateK), OPRK1 (gene 100135587) (UniProt P41144); experiment: NVS_GPCR_gOpiateK: NovaScreen (NVS) G Protein-Coupled Receptor Assay for guinea pig Opioid, Kappa 1 Receptor (OpiateK) (AID 2283252);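 further: active means reduced radioligand binding relative to DMSO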
In short: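 Radioligand binding to kappa opioid receptor in guinea pig cerebellar membranes, read by filtration and scintillation at 2 h. Compounds first tested in duplicate at 25 uM, then actives in concentration series; signal loss fitted against DMSO.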

Chain of PGR (gene 5241) (P06401 whole entry, looked up): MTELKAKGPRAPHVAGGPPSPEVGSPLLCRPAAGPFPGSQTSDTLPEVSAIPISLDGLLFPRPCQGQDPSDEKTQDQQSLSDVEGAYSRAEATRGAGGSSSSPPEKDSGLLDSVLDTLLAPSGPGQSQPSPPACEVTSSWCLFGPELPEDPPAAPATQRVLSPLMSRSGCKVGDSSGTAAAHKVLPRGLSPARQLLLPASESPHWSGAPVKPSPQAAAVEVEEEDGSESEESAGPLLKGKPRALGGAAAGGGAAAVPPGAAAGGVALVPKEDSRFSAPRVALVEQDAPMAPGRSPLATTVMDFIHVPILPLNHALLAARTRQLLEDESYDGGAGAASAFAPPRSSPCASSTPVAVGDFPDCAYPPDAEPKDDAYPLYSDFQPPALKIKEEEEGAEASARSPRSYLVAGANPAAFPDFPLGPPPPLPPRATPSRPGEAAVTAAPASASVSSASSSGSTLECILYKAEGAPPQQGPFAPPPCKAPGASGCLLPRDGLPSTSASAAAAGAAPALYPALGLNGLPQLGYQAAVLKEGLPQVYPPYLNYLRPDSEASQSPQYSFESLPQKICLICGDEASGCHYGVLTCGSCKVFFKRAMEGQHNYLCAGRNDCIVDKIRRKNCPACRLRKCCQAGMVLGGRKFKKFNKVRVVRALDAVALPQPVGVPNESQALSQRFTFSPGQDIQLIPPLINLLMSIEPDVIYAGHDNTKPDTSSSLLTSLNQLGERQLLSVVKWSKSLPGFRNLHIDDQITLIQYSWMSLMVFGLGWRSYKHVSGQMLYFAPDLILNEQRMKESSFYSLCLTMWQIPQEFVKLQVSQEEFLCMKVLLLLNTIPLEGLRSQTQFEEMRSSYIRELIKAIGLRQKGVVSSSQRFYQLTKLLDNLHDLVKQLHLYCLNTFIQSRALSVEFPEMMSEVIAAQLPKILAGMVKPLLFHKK
Chain of Glucocorticoid receptor (Homo sapiens) (P04150 whole entry, looked up): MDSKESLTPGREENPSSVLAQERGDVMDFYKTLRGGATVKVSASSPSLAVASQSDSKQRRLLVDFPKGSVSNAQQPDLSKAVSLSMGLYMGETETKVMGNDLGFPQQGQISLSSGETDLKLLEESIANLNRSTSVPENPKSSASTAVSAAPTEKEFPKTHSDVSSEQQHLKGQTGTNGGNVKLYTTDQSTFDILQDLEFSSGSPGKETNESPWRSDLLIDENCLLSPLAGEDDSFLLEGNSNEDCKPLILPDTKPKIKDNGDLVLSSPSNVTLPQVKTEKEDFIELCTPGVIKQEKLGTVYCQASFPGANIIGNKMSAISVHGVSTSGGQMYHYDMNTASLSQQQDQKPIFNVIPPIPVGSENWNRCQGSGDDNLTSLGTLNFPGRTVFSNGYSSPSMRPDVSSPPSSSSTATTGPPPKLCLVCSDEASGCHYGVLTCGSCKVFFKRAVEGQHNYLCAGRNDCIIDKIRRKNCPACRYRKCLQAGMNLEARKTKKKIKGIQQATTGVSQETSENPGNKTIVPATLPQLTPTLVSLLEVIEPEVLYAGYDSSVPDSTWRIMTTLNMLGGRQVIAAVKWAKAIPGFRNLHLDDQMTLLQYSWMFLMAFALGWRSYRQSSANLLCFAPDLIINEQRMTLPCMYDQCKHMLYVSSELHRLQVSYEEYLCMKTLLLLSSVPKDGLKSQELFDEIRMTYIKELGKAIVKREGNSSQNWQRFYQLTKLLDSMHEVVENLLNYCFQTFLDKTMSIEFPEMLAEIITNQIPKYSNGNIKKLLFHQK
Chain of guinea pig Opioid, Kappa 1 Receptor (OpiateK), OPRK1 (gene 100135587) (P41144 whole entry, looked up): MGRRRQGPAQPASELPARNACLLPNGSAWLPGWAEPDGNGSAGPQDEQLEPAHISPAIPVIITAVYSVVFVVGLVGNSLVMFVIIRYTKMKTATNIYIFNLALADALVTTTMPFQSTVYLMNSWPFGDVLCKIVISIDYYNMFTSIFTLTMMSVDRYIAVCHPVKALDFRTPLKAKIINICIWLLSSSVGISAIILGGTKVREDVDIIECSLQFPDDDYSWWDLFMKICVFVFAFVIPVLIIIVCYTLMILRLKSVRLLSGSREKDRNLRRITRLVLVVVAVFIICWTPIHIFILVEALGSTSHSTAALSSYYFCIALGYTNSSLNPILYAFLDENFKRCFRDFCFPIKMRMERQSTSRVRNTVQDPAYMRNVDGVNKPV

CCCCC(CC)COC(=O)CS (centres undefined)
AC50 [1]: 25 µM (active)

c1cc[c]([Bi]([c]2ccccc2)[c]2ccccc2)cc1
AC50 (PGR (gene 5241) [2]): 16.3 µM (active) | outcome (PGR (gene 5241) [3]): inactive

CN(C)CCC(c1ccc(Cl)cc1)c1ccccn1 (centres undefined)
AC50 [4]: 12.7 µM (active)
